Shown are actives, neighbours in structure and some others; about 27% of the full set was active somewhere.
CYP2C19 activ: human CYP2C19 activators, primary screen, biochemical, luminescence. activation factor at 5 µM. Cytochrome P450 2C19 (Homo sapiens), P33261. AID 1025, 2008. recombinant CYP2C19, luciferin-H EGE luminescence; active compounds read high; 0 = fully inhibited enzyme, 1 = untreated enzyme. 96,000 tested, under 10 active;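 active = activation factor of at least 2 at 5 µM in the primary screen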;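 also: 0 = wells with 2.5 mM tranylcypromine and 1 = vehicle-only wells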
CYP2C9 inh: blockers of cytochrome P450 2C9 activity – biochemical, luminescence, ADME assay, primary screen | P11712 | CYP2C9 Supersomes, luciferin-H conversion | inhibition, % at 5 µM | hit rate 20% among 96,000 | AID 777, 2007;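 active = blocking of liver enzyme CYP2C9 beyond about 50% at 5 µM, limit read from the data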
Target sequence (P11712 whole entry, looked up): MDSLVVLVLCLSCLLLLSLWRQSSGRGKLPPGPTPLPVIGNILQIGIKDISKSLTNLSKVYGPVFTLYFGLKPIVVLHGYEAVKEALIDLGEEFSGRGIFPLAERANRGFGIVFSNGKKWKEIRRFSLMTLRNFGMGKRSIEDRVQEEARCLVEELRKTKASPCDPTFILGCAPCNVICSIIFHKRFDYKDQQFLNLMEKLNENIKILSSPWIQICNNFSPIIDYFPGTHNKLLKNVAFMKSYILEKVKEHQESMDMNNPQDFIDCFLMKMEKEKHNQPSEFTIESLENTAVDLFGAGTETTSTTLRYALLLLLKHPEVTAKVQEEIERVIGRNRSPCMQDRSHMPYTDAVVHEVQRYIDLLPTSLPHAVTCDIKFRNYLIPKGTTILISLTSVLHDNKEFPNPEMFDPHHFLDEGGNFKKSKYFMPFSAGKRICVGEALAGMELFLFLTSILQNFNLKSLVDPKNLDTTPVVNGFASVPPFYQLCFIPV
CYP2C9 act: human CYP2C9 activators, primary screen, biochemical, luminescence. recombinant CYP2C9, luciferin-H conversion; active compounds read high; factor 1 = untreated enzyme, 0 = blocked. Cytochrome P450 2C9 (Homo sapiens), P11712. activation factor at 5 µM. hit rate 1.4% among 96,000;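 active = activation factor of 2 or more for CYP2C9 at a 5 µM dose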;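 also: 0 = sulfaphenazole-blocked wells and 1 = vehicle-only wells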
CYP2C19 inhib: blockers of cytochrome P450 2C19 activity – biochemical, luminescence, ADME assay, primary screen; P33261; inhibition, % at 5 µM; CYP2C19 Supersomes, luciferin-H EGE luminescence, 30 min; hit rate 21% among 96,000;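 active = CYP2C19 inhibition above a set limit at 5 µM in the primary screen, cut at about 50% in these data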;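 also: plate controls were negative control wells for no effect and 2.5 mM tranylcypromine positive control for full effect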
Cav32 inh: Cav3.2 calcium influx blockers – cell-based, Fluo-4 calcium fluorescence, FDSS, MLSMR library, primary screen. AID 449739, 2010. Cav3.2-expressing cells; active compounds read low. B-score at 10 µM. hit rate 4% among 100,000. Voltage-dependent T-type calcium channel subunit alpha-1H (Homo sapiens), O95180;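 active = single-dose well whose peak fluorescence ratio is a statistical outlier from its plate by either plate-standardised score or position-corrected B-score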
Starred values were filed as active, the others as inactive; · = no result given.

SMILES | CYP2C19 activ | CYP2C9 inh | CYP2C9 act | CYP2C19 inhib | Cav32 inh
Cc1ccsc1/C=N/NC(=O)CSCc1ccc(Cl)cc1 | 0.5 | 22.4 | 0.8 | 51.4* | -5.18*
CC(CCc1ccc(O)cc1)N(C)CCc1ccccc1 (centres undefined) | 0.9 | -21.2 | 1.2 | 7.9 | -0.43
O=C(CSc1oc(-c2ccco2)nc1S(=O)(=O)c1ccccc1)NCC1CCCO1 (centres undefined) | · | · | · | · | 0.124
COc1ccc(S(=O)(=O)N(Cc2ccccc2)Cc2nc(-c3ccccc3)no2)cc1 | 0.1 | 91.6* | 0.1 | 87.0* | -5.52*
O=C1c2ccccc2C(=O)N1CCCCN(C(=O)c1ccc([N+](=O)[O-])cc1)c1ccc(Cl)cc1 | 0.6 | 54.2* | 0.5 | 39.5 | -2.75
COc1ccc(N/C=C/C(=O)c2ccc(C)cc2)c([N+](=O)[O-])c1 | · | · | · | · | -1.74
COC(=O)C1=C(N)OC2=C(C(=O)CC(C)(C)C2)C1c1cccs1 (centres undefined) | 0.3 | 80.9* | 0.2 | 72.9* | -0.498
CC(=O)Nc1cccc(NC(=O)C2CC3CCC2C3)c1 (centres undefined) | 0.8 | 13.3 | 0.9 | 17.0 | 1.41
CN(C)S(=O)(=O)c1ccc(C(=O)NCc2cccs2)cc1 | 0.7 | 28.7 | 0.7 | 30.9 | 0.853
Cc1ccc(C(=O)N2CCN(C)CC2)cc1S(=O)(=O)N1CCCCC1 | 0.9 | 6.7 | 0.9 | 9.7 | 1.66
Oc1c(C(c2cccs2)N2CCC3(CC2)OCCO3)sc2ncnn12 (centres undefined) | 0.1 | 58.2* | 0.4 | 86.7* | -0.0684
CC1(C)Cc2c(c(N3CCOCC3)nc3sc4c(NCc5ccccc5)nnnc4c23)CS1 | 0.4 | 98.5* | 0 | 57.4* | -0.251
CCn1c(CNC(=O)Cc2ccc(OC)cc2)nnc1SCC(=O)NC1CCCCC1 | 0.9 | 27.1 | 0.7 | 14.4 | 0.634
CCN1CCN(c2nc(-c3ccncc3)nc3ccccc23)CC1 | 0.5 | 30.1 | 0.7 | 51.0* | ·
CC1(C)CC(=O)C(C=NCCN2CCN(C(=S)Nc3ccc(F)cc3)CC2)=C(O)C1 | 0.2 | 18.5 | 0.8 | 75.2* | 1.06
COC(=O)c1ccc(NC(=O)C(C)Oc2ccccc2)cc1 (centres undefined) | 0.6 | 83.6* | 0.2 | 42.0 | -0.638
CCOC(=O)c1c(C)oc2c1c1c(c3ccccc32)OCN(Cc2ccccn2)C1 | 0.7 | 54.0* | 0.5 | 33.0 | -0.215
CCCn1c(=O)c2ccccc2n2c(SCCOc3ccc(OC)cc3)nnc12 | 0.6 | 43.0 | 0.6 | 38.6 | -0.424
COc1ccc(C(=O)Nc2ccccc2)cc1S(=O)(=O)Nc1cc(C)on1 | 1 | 8.0 | 0.9 | -3.9 | -0.737
Cc1noc(C)c1C(=O)OCC(=O)NC(c1ccccc1)c1ccccc1 | 0.9 | 12.0 | 0.9 | 9.1 | 0.153
N#CCC(=O)N/N=C/c1ccc(Sc2nc3ccccc3s2)o1 | 0.2 | 18.3 | 0.8 | 78.3* | -5.28*
Cc1nn(CC(=O)Nc2cccnc2N2CCOCC2)c(=O)c2ccccc12 | 0.9 | 24.8 | 0.8 | 5.3 | ·
O=C1C=C(O)c2cccc(O)c2C1=O | · | · | · | · | 0.542
CCOC(=O)c1cc2sc(C)cc2n1CC(=O)N1CCc2ccccc21 | 0.9 | 10.3 | 0.9 | 12.7 | -0.0934
CCn1cc(C(=O)NCc2ccco2)c(=O)c2cc(S(=O)(=O)N3CCc4ccccc4C3)ccc21 | 0.6 | 78.5* | 0.2 | 36.5 | -2.33
SMILES | CYP2C19 activ | CYP2C9 inh | CYP2C9 act | CYP2C19 inhib | Cav32 inh
COCCCn1c(SCC(=O)Nc2cccc(C(=O)OC)c2)nnc1-c1ccncc1 | 0.2 | 79.4* | 0.2 | 81.3* | 0.437
C=CCNc1ncnc2c1[nH]c1ccccc12 | 0.7 | 27.8 | 0.7 | 32.9 | 1.67
c1ccc(CSc2nnc(-c3sccc3-n3cccc3)o2)cc1 | 0.6 | -9.4 | 1.1 | 38.1 | -0.921
COC(=O)c1c(NC(=O)c2ccc(C)c(S(=O)(=O)Nc3ccccc3C)c2)sc2c1CCCC2 | 1 | 59.2* | 0.4 | 1.5 | -1.23
CC(C)Cn1c(=O)n(C)c(=O)c2[nH]cnc21 | · | · | · | · | 0.359
COC(=O)Nc1sc2c(c1C(N)=O)CCCCCC2 | 0.5 | -8.4 | 1.1 | 54.6* | -0.155

Screens from PubChem BioAssay.
